Bioassay records (PubChem BioAssay)
Sampled rows, rich in hits. Any-hit rate of the full collection: about 0.89%.
MBNL1 CUG block: MBNL1-poly(CUG) RNA binding inhibition; TR-FRET MBNL1-His/biotin-(CUG)12 binding, 665/545 ratio; Potency, µM (titrated, usually from 57.5 µM), hits mostly inhibitors; 280,000 tested, 0.036% active; AID 2675; active = well fitted inhibition curve with a large enough effect in the signal ratio, with a control signal flat, not every such curve was filed as active; inconclusive = small, poorly fitted or top-dose-only effect, or effect the other way, or a change in a side signal; inactive = no such curve, though single readings can be large or run the other way; the % refers to the signal ratio
Target sequence (Q9NR56 whole entry, looked up): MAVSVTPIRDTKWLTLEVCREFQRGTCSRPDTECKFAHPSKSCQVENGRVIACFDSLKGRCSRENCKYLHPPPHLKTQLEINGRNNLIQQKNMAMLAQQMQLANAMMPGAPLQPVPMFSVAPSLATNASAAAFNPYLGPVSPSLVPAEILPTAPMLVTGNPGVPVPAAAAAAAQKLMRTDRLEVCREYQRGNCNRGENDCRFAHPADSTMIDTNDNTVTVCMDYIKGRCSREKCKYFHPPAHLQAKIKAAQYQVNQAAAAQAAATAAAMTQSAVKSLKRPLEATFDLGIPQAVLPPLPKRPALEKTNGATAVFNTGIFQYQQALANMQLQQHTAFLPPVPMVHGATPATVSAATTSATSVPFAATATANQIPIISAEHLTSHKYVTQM
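TR-FRET readout: Ex 340 nm, 665/545 nm emission ratio, normalized to buffer-only (basal) and MBNL1-(CUG)12 controls. Complex of MBNL1-His with Biotin-(CUG)12, compounds 92 nM–58 uM, incubated 60 min at room temperature.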
Eya2 phos inh: inhibitors of human Eya2 phosphatase activity. 330,000 tested, 0.006% active. Potency, µM (doses to about 76.9 µM), hits mostly inhibitors. recombinant Eya2, OMFP fluorescence dephosphorylation (OMFP is methylfluorescein phosphate). O00167
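Eya2 (0.2 uM) preincubated 10 min at ambient with compound, then OMFP substrate added at 50 uM; 10 min reaction in 50 mM HEPES pH 7.5, 50 mM NaCl, 5 uM MgCl2, 0.05% BSA, 1 mM DTT. Fluorescence read at Ex 485/Em 525 nm.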
CtBP-E1A inh: inhibitors of CtBP/E1A interaction; AlphaScreen GST-E1A/His-CtBP binding, 1536-well; active compounds read low; activity change, % (test concentration not listed); 340,000 tested, 0.49% active; AID 651724; in the data active = activity change below about -65%; inconclusive = mostly about -30% to -63%
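AlphaScreen with 125 nM GST-E1A and 125 nM His-CtBP (5X stocks) in Tris pH 8.0, 300 mM NaCl, BSA, Tween 20, TCEP. Compounds preincubated 2 h at 37 deg C, then glutathione donor/nickel acceptor beads added for 1 h at 37 deg C in dark.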
L3MBTL1 block: L3MBTL1 (human) inhibition. Q9Y468. AlphaScreen L3MBTL1–H3K9me1 peptide binding. Potency, µM (titrated, usually from 57.1 µM), hits mostly inhibitors. 230,000 tested, 0.66% active. AID 485360; note: nearly all actives have a fitted effect of over 60% in size
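AlphaScreen assay: L3MBTL1 (50 nM final) was preincubated 30 min at room temperature with biotinylated H3(1-15)K9me1 peptide (75 nM final), then 30 min with library compounds; streptavidin donor and nickel chelate acceptor beads (10 ug/mL final) added, 30 min dark.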
Six1-Eya2 blk: blocks human Six1 binding to Eya2 | 360,000 tested, 0.56% active | AlphaScreen GST-Six1/His-Eya2 binding, biochemical; active compounds read low | Q15475+O00167 | activity change, % (test concentration not listed); in the data active = activity change below about -65%; inconclusive = mostly about -30% to -63%
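AlphaScreen luminescence read after one hour at 37 °C in darkness. Pin-transferred compounds met GST-Six1 and His-Eya2 protein (5X stock 250 nM/500 nM) plus glutathione donor and Ni-chelate acceptor beads (5X, 50 ug/mL).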
CBFb-RUNX1 inh: inhibitors of human CBF-beta and RUNX1 interaction. AlphaScreen CBFb-His/RUNX1-biotin binding, biochemical. Potency, µM (top dose mostly 59.8 µM), actives largely listed as inhibitors. 230,000 tested, under 10 active. AID 1477
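CBFb-His/RUNX1-biotin, 30 nM each, preincubated 20 min RT; compound 15 min RT; Ni + streptavidin beads 50 ng each, 90 min RT; AlphaScreen read.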
Hits are given with their value; [ ] = dose if it differs, or a comment. Unless noted, calls come from the whole dose curve; as a rule, active = well fitted curve in the direction sought with a large enough effect; inconclusive = small, poorly fitted or top-dose-only effect, or another doubt; inactive = no such curve, though single readings can be large; an effect the other way counts as inactive or inconclusive.

O=C(Nc1nc(-c2ccccn2)cs1)c1cc(S(=O)(=O)N2CCOCC2)ccc1F was read as Eya2 phos inh inactive, CtBP-E1A inh inconclusive, L3MBTL1 block inconclusive and Six1-Eya2 blk -90.
Screening O=C1COc2cc(S(=O)(=O)NCc3ccco3)c(Cl)cc2N1 returned Eya2 phos inh inactive and L3MBTL1 block 32µM.
Screening N#Cc1ccc(C(=O)Nc2ccc3ccccc3c2)cc1 returned MBNL1 CUG block inactive, Eya2 phos inh inactive, CtBP-E1A inh inactive and Six1-Eya2 blk inactive.
`O=C(Nc1nc(-c2ccccn2)cs1)c1ccc(F)c(S(=O)(=O)N2CCOCC2)c1` gave Eya2 phos inh inactive, CtBP-E1A inh -93, L3MBTL1 block inconclusive and Six1-Eya2 blk -93.
`CN(C)c1ccc(NC2=C(Cl)C(=O)c3ccccc3C2=O)cc1` gave MBNL1 CUG block inconclusive, Eya2 phos inh inactive, CtBP-E1A inh inactive, L3MBTL1 block 16µM and Six1-Eya2 blk inconclusive.
For Cc1ccc(C2=NN=C(NC(=O)CSc3nnc4c5ccccc5n(C)c4n3)SC2)cc1 the results were MBNL1 CUG block inactive, Eya2 phos inh inactive, CtBP-E1A inh inconclusive, L3MBTL1 block inactive, Six1-Eya2 blk -72 and CBFb-RUNX1 inh inconclusive.
`CCC(C)C(NC(=O)/C(=C\c1ccccc1)NC(=O)c1ccc(OC)cc1)C(=O)O` (stereo not drawn) gave MBNL1 CUG block inactive, Eya2 phos inh inactive, CtBP-E1A inh inactive, L3MBTL1 block inactive, Six1-Eya2 blk inactive and CBFb-RUNX1 inh inactive.
`Cc1nc(Nc2ccc(C(=O)O)cc2)nc(Nc2ccc(C(=O)O)cc2)c1[N+](=O)[O-]` gave MBNL1 CUG block inconclusive, Eya2 phos inh inactive, L3MBTL1 block inactive, Six1-Eya2 blk -75.1 and CBFb-RUNX1 inh inactive.
`CC(C)(C)c1c(Cl)c(O)c(-c2ccccc2)c(=O)n1-c1ccccc1` gave MBNL1 CUG block inactive, Eya2 phos inh inactive, CtBP-E1A inh inactive, L3MBTL1 block 32µM, Six1-Eya2 blk inactive and CBFb-RUNX1 inh inactive.
Cc1nc2[nH]c(=S)[nH]c(=O)c2nc1C was read as CtBP-E1A inh inactive and Six1-Eya2 blk inactive.
Screening CC(C(=O)Nc1ccccc1-c1ccccc1)N(C)Cc1nc2ccccc2c(=O)[nH]1 (stereo not drawn) returned MBNL1 CUG block inactive, Eya2 phos inh inactive, L3MBTL1 block inactive, Six1-Eya2 blk inactive and CBFb-RUNX1 inh inactive.
`Nc1c(O)ccc2c1C(=O)c1ccccc1C2=O` gave MBNL1 CUG block inconclusive, Eya2 phos inh inactive, CtBP-E1A inh inconclusive, L3MBTL1 block inconclusive, Six1-Eya2 blk -74 and CBFb-RUNX1 inh inconclusive.
CC(=O)/C(=N/Nc1ccccc1)Sc1nnc(C(O)c2ccccc2)n1-c1ccccc1 (stereo not drawn) was read as MBNL1 CUG block inactive, Eya2 phos inh inactive, L3MBTL1 block inactive, Six1-Eya2 blk inactive and CBFb-RUNX1 inh inactive.
`Cc1ccc(NC(=O)CN(C)C(=O)CNC(=O)c2sc3ccccc3c2Cl)cc1` gave Eya2 phos inh inactive, CtBP-E1A inh inactive, L3MBTL1 block inactive and Six1-Eya2 blk inactive.
`CC(=O)N/N=C/c1c(C)[nH]n(-c2ccccc2)c1=O` gave MBNL1 CUG block inactive, Eya2 phos inh inactive, CtBP-E1A inh -68, Six1-Eya2 blk -73 and CBFb-RUNX1 inh inconclusive.
Screening CC(=O)OCC1OC(C#CC(C)(C)C)C=CC1OC(C)=O (stereo not drawn) returned CBFb-RUNX1 inh inactive[13.1 µM].
O=C(CCS(=O)(=O)c1ccc(F)cc1)Nc1nc(-c2ccccn2)cs1 was read as MBNL1 CUG block inactive, Eya2 phos inh inactive and Six1-Eya2 blk -76.
`Cc1ccc(/C=C2\S/C(=N/S(=O)(=O)c3cccs3)NC2=O)cc1` gave MBNL1 CUG block inactive, Eya2 phos inh inactive, L3MBTL1 block inactive, Six1-Eya2 blk -67 and CBFb-RUNX1 inh inactive.
Cc1cccc(C)c1N1C(=O)[C@@H]2C(c3ccccc3Cl)=NO[C@@H]2C1=O was read as MBNL1 CUG block inactive, Eya2 phos inh inactive, CtBP-E1A inh inactive, L3MBTL1 block inactive, Six1-Eya2 blk inactive and CBFb-RUNX1 inh inactive.
Screening Cc1cccc(OCC(O)CN2CCOCC2)c1 (stereo not drawn) returned MBNL1 CUG block inactive, Eya2 phos inh inactive, L3MBTL1 block inactive and Six1-Eya2 blk inactive.
Screening O=C(CN1C(=O)NC2(CCCC2)C1=O)N1CCc2ccccc2C1 returned Eya2 phos inh inactive, CtBP-E1A inh inactive, L3MBTL1 block inactive, Six1-Eya2 blk inactive and CBFb-RUNX1 inh inactive.
For CC(C)C[C@@H](COCc1ccc(Cl)cc1)N1CCN(C(=O)c2ccc(C(F)(F)F)cc2)CCC1=O the results were CtBP-E1A inh inactive and Six1-Eya2 blk inactive.
O=C(NC1=C(Nc2ccc(Cl)cc2)C(=O)c2ccccc2C1=O)c1ccccc1 was read as MBNL1 CUG block inconclusive, Eya2 phos inh inactive, CtBP-E1A inh inconclusive, L3MBTL1 block inactive, Six1-Eya2 blk inconclusive and CBFb-RUNX1 inh inactive.
For O=C(CCCOc1ccccc1)N1CCN(S(=O)(=O)c2ccc(Cl)cc2)CC1 the results were Eya2 phos inh inactive, CtBP-E1A inh inactive, L3MBTL1 block inactive and Six1-Eya2 blk inactive.
For N#CC1=C(N)n2c(s/c(=C\c3ccco3)c2=O)=C(C#N)C1c1ccco1 (stereo not drawn) the results were MBNL1 CUG block inactive, Eya2 phos inh inactive, CtBP-E1A inh inconclusive, L3MBTL1 block 25.1µM and Six1-Eya2 blk -71.3.
For COc1cccc(/C=N/N2C(=O)CSC2=S)c1O the results were MBNL1 CUG block inconclusive, Eya2 phos inh inactive, CtBP-E1A inh inactive, L3MBTL1 block 25µM, Six1-Eya2 blk -90 and CBFb-RUNX1 inh inactive.
`O=C(N/N=C/c1cc(Cl)cc([N+](=O)[O-])c1O)c1ccc2c(c1)OCO2` gave MBNL1 CUG block inactive, Eya2 phos inh inactive, CtBP-E1A inh inconclusive, L3MBTL1 block inactive and Six1-Eya2 blk inactive.
For CCCCOc1ccc(/C=C/C(=O)N(CC)CC(=O)Nc2ccc3c(c2)OCCO3)cc1OC the results were Eya2 phos inh inactive, CtBP-E1A inh inactive, L3MBTL1 block inactive and Six1-Eya2 blk inactive.
Screening CC(Sc1nnc(NC2CCCCC2)s1)C(=O)Nc1ccc2c(c1)C(=O)c1ccccc1C2=O (stereo not drawn) returned MBNL1 CUG block inconclusive, Eya2 phos inh inactive, CtBP-E1A inh inactive, L3MBTL1 block inactive, Six1-Eya2 blk -75.2 and CBFb-RUNX1 inh inactive.
Screening COc1ccc(C(CCNCc2ccc(N(C)C)cc2)C(C)C)cc1 (stereo not drawn) returned MBNL1 CUG block inactive, Eya2 phos inh inactive, L3MBTL1 block inconclusive, Six1-Eya2 blk -66.6 and CBFb-RUNX1 inh inactive.
`OCCN(Cc1ccccn1)Cc1ccccn1` gave CtBP-E1A inh -89 and Six1-Eya2 blk -90.
`CCN1C(=O)/C(=C\c2ccc(-c3cccc(C(=O)OC)c3)o2)SC1=Nc1ccc(C(=O)O)cc1` gave MBNL1 CUG block inactive, Eya2 phos inh inactive and L3MBTL1 block inactive.
